# Data published in the supplement of paper PMC10338343.
# ± gives the standard deviation.
# Key:
# [1] = test system: MILI (PIWIL2) piRISC loaded with L1MC piRNA (26 nt); test: pre-steady-state target cleavage rate (min^-1); guide: L1MC piRNA 5'p-UAACUAAAUACUAUGCAAGCUGUAGG; higher = faster piRNA-guided slicing of the target; details: auxiliary factor: 500 nM mouse GTSF1
# In short: (§1)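 Cleave-'n-Seq: 1 nM active affinity-purified piRISC with one synthetic guide and 0.1 nM transcribed, DNA-blocked target RNA library were mixed, with or without 500 nM GTSF1 partner protein, in HEPES–potassium acetate buffer at 33 °C for 0–8 or 0–960 min. Uncleaved targets were sequenced and normalised to depth and to weakly complementary targets, three trials were pooled, and k3 was capped at 0.0001 min^-1. The pre-steady-state cleavage rate was fitted […].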
# [2] = test system: EfPiwi piRISC loaded with L1MC piRNA (26 nt); test: pre-steady-state target cleavage rate (min^-1); auxiliary factor: 500 nM Ephydatia muelleri Gtsf1; guide: L1MC piRNA 5'p-UAACUAAAUACUAUGCAAGCUGUAGG; MIWI and MILI are mouse PIWI proteins and EfPiwi is from a freshwater sponge; tags in brackets are library labels; higher = faster piRNA-guided slicing of the target
# In short: as §1
Sequence,pre-steady-state target cleavage rate [1],pre-steady-state target cleavage rate [2]
UCCUCCUACAGCUUGCAUAGUAUUUAGUGA,0.186 ± 0.034,0.00553 ± 0.0017
UCCUGCUACAGCUUGGAUAGUAUUUAGAUA,0.0476 ± 0.016,0.00339 ± 0.001
UCCUGGAAGAGCUUGCAUAGUAUUUACAAA,0.0536 ± 0.02,0.00396 ± 0.0018
UCCUGGAUGAGCUUGUCAUAGUAUUUAGUUA,0.0971 ± 0.013,0.00721 ± 0.0027
UCCUGGAUCAGCUUGCAUUGUAUUUAGAAA,0.0362 ± 0.013,0.00264 ± 0.0021
UCCUGCAACAGCUUGCAUAGUAUUUAGAAA,0.138 ± 0.026,0.00432 ± 0.0016
UCCUGCUACAGCUUGCAUAAGUAUUUAGUUA,0.0171 ± 0.0064,0.00273 ± 0.0019
UCCUGGAUGUGCUUGCAUAGUAUUUAGAUUA,0.0647 ± 0.016,0.00327 ± 0.0022
UCCUCCAUCAGCUUGCAUAGUAUUUAGAAA,0.0615 ± 0.017,0.00539 ± 0.0026
UCCUGGAACAGCUUGCUUAGUAUUUAGUAA,0.238 ± 0.022,0.00393 ± 0.0022
UCCUCCUACAGCUUGCAUACUAUUAAGUUA,0.0631 ± 0.019,0.00391 ± 0.0027
UCCUGGAUCAGCUUGCAUAGUAUUUAUUA,0.044 ± 0.011,0.0033 ± 0.0024
UCCUGGAUGUGCUUGCAUAGCAUUUAGUUA,0.0436 ± 0.012,0.00505 ± 0.0018
UCCUGGAUGAGCUUGCAUACUAUUUAGUAA,0.00877 ± 0.0036,0.00227 ± 0.0018
UCCUCCUACAGCUUGCAUAGUAAAUUCAAA,0.125 ± 0.03,0.00279 ± 0.0021
UCCUCCUACAGCUUGCAUAGAUUUUAGAAA,0.0147 ± 0.0053,0.00312 ± 0.0024
UCCUGGAUGUGCUUGCAUAGUAUUCAGUUA,0.0572 ± 0.015,0.00279 ± 0.0024
UCCUGGAACAGCUUGCAAUAGUAUUUAGUUA,0.0492 ± 0.013,0.0183 ± 0.0054
UCCUCCUACAGCUUGCAUAGUUUUUUGUUA,0.0587 ± 0.013,0.00441 ± 0.0026
UCCUGGAACAGCUUGCAUAGUAUUUAGAUUA,0.0966 ± 0.023,0.00539 ± 0.002

Sequence,pre-steady-state target cleavage rate [1],pre-steady-state target cleavage rate [2]
UCCUGGAUGAGCUUCCAUAGUAUUUAGUAA,0.0143 ± 0.0073,0.00253 ± 0.0019
UCCUCCUACAGCUUGCAAUCUAUUUAGUUA,0.0266 ± 0.0058,0.00376 ± 0.0036
UCCUCCUACACCUUGCAUAGUAUUUAGAUA,0.161 ± 0.044,0.004 ± 0.0023
UCCUGCUACUGCUUGCAUAGUAUAUAGUUA,0.121 ± 0.018,0.00619 ± 0.0031
UCCUGGAACAGCUAGCAUAGUAUUUACAAA,0.0718 ± 0.019,0.00337 ± 0.0029
UCCUGCUACAGCUUGCAAACUAUUUAGUUA,0.048 ± 0.012,0.00535 ± 0.002
UCCUCCUACACCUUGCAUAGAAUUUAGUUA,0.0594 ± 0.019,0.0018 ± 0.0016
UCCUGCUACAGCUUGCAUAGUAUAUAGAAA,0.0314 ± 0.01,0.00298 ± 0.0025
UCCUCCUACAGCUUGCAUAGUAUAUACAAA,0.0968 ± 0.025,0.00313 ± 0.003
UCCUGGAACAGCUUGCAUAGUAAAAAGUUA,0.0663 ± 0.018,0.00324 ± 0.0027
UCCUGGAUGACGAUGCAUAGUAUUUAGUUA,0.0949 ± 0.013,0.00546 ± 0.0027
UCCUGCUAGAGCUUCCAUAGUAUUUAGUUA,0.246 ± 0.047,0.00239 ± 0.0017
UCCUCCUACAGCUUCCAUAGUAUUUAGUUA,0.0831 ± 0.025,0.0042 ± 0.0019
UCCUGGAACAGCUUGCAUAGUAUAAAGUUA,0.196 ± 0.029,0.00389 ± 0.0023
UCCUGGUACAGCUUGCAUUGUAUUUUGUUA,0.0604 ± 0.018,0.00266 ± 0.0026
UCCUGGUACAGCUUGCAUUGUAAUUAGUUA,0.0918 ± 0.016,0.00313 ± 0.0023
UCCUGCUACACCUUGCAUAGUAUUAAGUUA,0.178 ± 0.034,0.00618 ± 0.0036
UCCUGGAACAGCUUGCAUAGAAUUUAGAUA,0.0527 ± 0.018,0.00187 ± 0.0015
UCCUGCUACUGCUUGCAUAGUAUUUAGAAA,0.0315 ± 0.0099,0.00545 ± 0.0023
UCCUCCUACAGCUUGCAUAGUAUUUACAAA,0.197 ± 0.04,0.00422 ± 0.003

Sequence,pre-steady-state target cleavage rate [1],pre-steady-state target cleavage rate [2]
UCCUCCUACAGCUUGGAUAGUAUUUAGAUA,0.139 ± 0.019,0.00474 ± 0.0018
UCCUGGAUGAGCUUGCAAAGUAUUUAGAAA,0.0447 ± 0.013,0.00395 ± 0.0031
UCCUCCUAGUCCUUGCAUAGUAUUUAGAAA,0.0654 ± 0.017,0.00217 ± 0.0013
UCCUCCUACAGCUUGCAUAGUAUUUAGUCUA,0.154 ± 0.041,0.00459 ± 0.0018
UCCUCCAUGAGCUUGCAUAGUAUUUAGAAA,0.0637 ± 0.016,0.00475 ± 0.0019
UCCUGGAUCAGCUUGCAUAGUAUAUAGAUA,0.0407 ± 0.013,0.00301 ± 0.0023
UCCUCCUACAGCUUGCUUAGAAUUUAGUUA,0.0487 ± 0.011,0.00419 ± 0.002
UCCUCCUACACCUUGCAUAGUAUUUAGAAA,0.226 ± 0.05,0.00377 ± 0.0021
UCCUCCUACAGCUUGCAUACUAUUUAGUAA,0.0473 ± 0.012,0.00454 ± 0.0033
UCCUGCUACAGCUUGCCAUAGUAUUUAGUUA,0.128 ± 0.015,0.00382 ± 0.0023
UCCUGGAACAGCUAGCAUAGUAUUUAGAUA,0.118 ± 0.02,0.0041 ± 0.0023
UCCUGGAUCAGCUUCCAUAGUAUUUAGUAA,0.0353 ± 0.0094,0.00347 ± 0.0017
UCCUGGUACAGCUUGCAAAGUAUUUAGAAA,0.0181 ± 0.0094,0.00656 ± 0.0038
UCCUGGAACAGCAUGCAUAGUAUUUUGUUA,0.116 ± 0.017,0.00267 ± 0.0022
UCCUGGAUGAGCUUGCAUUGUAUUUAGAUA,0.156 ± 0.038,0.00248 ± 0.0021
UCCUGGAUCAGCUUGCACUAGUAUUUAGUUA,0.00868 ± 0.0048,0.00365 ± 0.0027
UCCUGGAACAGCUUGCAUAGUAUUUCGUUA,0.0829 ± 0.02,0.0025 ± 0.0013
UCCUGGAACACCUUGCAUACUAUUUAGUUA,0.0449 ± 0.0096,0.00273 ± 0.002
UCCUGGAUCAGCUUGCAUAGUAUUUAAUUA,0.0429 ± 0.0097,0.00916 ± 0.0034
UCCUGCUUCAGCUUCCAUAGUAUUUAGUUA,0.0549 ± 0.018,0.00322 ± 0.0013
